Bioassay records (PubChem)
RN4220 kill: S. aureus RN4220 growth inhibition | OD600, 16 h | AID 1259311 | 330,000 compounds, 0.33% hits | inhibition, % (no concentration beside the values); in the data active = inhibition above about 85%;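 also: plate controls were untreated cells for no effect and reference antibiotic for full effect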
PrP UTR inh: inhibition of PrP 5' UTR reporter expression | cell-based PrP 5' UTR mRNA reporter, plate reader | inhibition, % (concentration not given with the values) | 340,000 compounds, 0.35% hits | AID 488862; in the data active = inhibition above about 52%; also: 0 = median of the neutral control wells
PfHsp40 rescue: restores yeast growth despite PfHsp40 toxicity; S. cerevisiae expressing PfHsp40, growth rescue, ATP luminescence; growth rescue, % at 12.5 µM; 340,000 compounds, 0.68% hits; AID 504582; in the data active = growth rescue above about 28%, passing the limit was not always enough;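 also: yeast W303a lacking pdr1 and pdr3 grown in galactose medium; growth measured after three days at 30 °C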
BJeLR lethal: BJeLR cell viability loss; BJeLR (HRASV12) viability, CellTiter-Glo ATP luminescence, 48 h; inhibition, % (no concentration beside the values); 300,000 compounds, 0.17% hits; AID 1554; in the data active = inhibition above about 50%
Y pestis TopoI: Y. pestis Topo-I inhibition via cleavage products; Y. pestis Topo-I cleavage product accumulation, plate reader; activity, % at 10 µM; 360,000 compounds, 0.064% hits; in the data active = activity above about 50%, passing the limit was not always enough
Sa ugtP lethal: compounds lethal to S. aureus RN4220 ugtP deletion mutant | growth inhibition, % (test concentration not listed) | 330,000 compounds, 0.54% hits | OD600 growth, 16 h | AID 1259309; in the data active = growth inhibition above about 68%;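 also: plate controls were untreated wells for no effect and antibiotic for full effect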
* marks the source's active call; other numbers are inactive results; ? = inconclusive; nt = no result given. The list is not random: actives were taken first. Their share in the collection is about 1.4%.

SMILES | RN4220 kill | PrP UTR inh | PfHsp40 rescue | BJeLR lethal | Y pestis TopoI | Sa ugtP lethal
O=C(Nc1nc2cc3c(cc2s1)OCCO3)c1ccc([N+](=O)[O-])o1 | 21 | -102 | 0 | 6 | -7 | 88*
O=C(Nc1ccccc1Cl)ON=C1c2ccccc2-c2ccccc21 | -4 | -30 | 88* | -9 | 5 | 95*
COc1ccc(C=NNc2nc3ccccc3[nH]2)cc1OC | 2 | nt | nt | nt | nt | -5
Cc1cccc(C(=O)N(Cc2nc3ccccc3c(=O)[nH]2)C2CCCCC2)c1 | 1 | -4 | 1 | -3 | 54* | -12
CC1CN(C(C)CO)C(=O)c2cccc(NC(=O)C3CC3)c2OC1CN(C)Cc1ccc(C(F)(F)F)cc1 (stereo not drawn) | 8 | nt | nt | nt | nt | 16
CC1C=C(C(=O)NCc2ccccc2)OC(OCc2ccc(CO)cc2)C1 (stereo not drawn) | 1 | nt | nt | nt | nt | -4
O=S(=O)(NCC1CCCO1)c1ccc(Br)cc1 (stereo not drawn) | 6 | -11 | 35* | -4 | -3 | 5
COc1ccc(-c2sc3ccccc3c2C#CCO)cc1 | nt | -12 | 31* | -7 | 5 | nt
CCC(=O)Nc1cc(SCCO)cc([N+](=O)[O-])c1 | -1 | -8 | 1 | 7 | 2 | 1
CCC(C)NC(=O)CCC(=O)OC1O[C@H]2OC3(C)CC[C@H]4[C@H](C)CCC(C1C)C24OO3 (stereo partly drawn) | 4 | -21 | 101* | 7 | 5 | -2
Cc1ccc(-n2nc3c(c2NC(=O)C(C)(C)C)CSC3)c(C)c1 | 11 | -31 | 1 | 2 | 2 | 13
COc1ccccc1/C=C1\SC(=O)N(CCC(=O)NCCCn2ccnc2)C1=O | 2 | -43 | -1 | 83* | 7 | 7
O=C(NC1CC1)c1cccc(Oc2ccccc2)c1 | 5 | -36 | 77* | -11 | 5 | 11
Cc1cccc(C2=NN(c3ccc(Br)cc3)[C@@H](C(=O)N3CCOC3=O)[C@@H]2C)c1 | -16 | -17 | 1 | nt | -10 | 73
COc1ccc(C2CC(c3ccc(Cl)cc3)=NN2c2ccc(S(N)(=O)=O)cc2)cc1 (stereo not drawn) | 94* | -23 | 0 | nt | 30 | 40
CC1CCC(C(C)C)C(OC(=O)C[n+]2cc(-c3ccc(Cl)cc3)n3c2CCCCC3)C1 (stereo not drawn) | 100* | -22 | 1 | 11 | 15 | 101*
CN1C(=O)C2C(C=Cc3ccccc3)N3C(=O)CN(Cc4ccccn4)C(=O)[C@@]3(Cc3ccccc3)C2C1=O (stereo partly drawn) | 4 | nt | nt | nt | nt | -4
O=C1CCCCC=CCC(CC(=O)N(CCO)Cc2ccccc2)C(=O)NCC(c2ccccc2)O1 (stereo not drawn) | 3 | nt | nt | nt | nt | 1
CC1CN=C(N(C)C)N1CCc1ccc(F)cc1 (stereo not drawn) | 4 | nt | nt | nt | nt | 1
O=[N+]([O-])c1cc(C(F)(F)F)ccc1N1CCC(O)CC1 | 1 | -21 | 1 | -18 | 1 | -3
CCCCCCCCCCCCCCCC[n+]1cccc(C(=O)N(CC)CC)c1 | 100* | -12 | ? | 9 | -17 | 100*
COc1ccc(C(N)=NOC(=O)c2ccc(C)c([N+](=O)[O-])c2)cc1 | 1 | nt | nt | nt | nt | -5
CCCNC(=O)c1nnsc1S(=O)c1ccc(Cl)cc1 (stereo not drawn) | 98* | -28 | 16 | -1 | 14 | 100*
CC1=NN(c2ccccc2)C(=O)C1C(=O)c1cc([N+](=O)[O-])cc([N+](=O)[O-])c1 (stereo not drawn) | 5 | 1 | -2 | -1 | 1 | 2
O=Nc1c2cc3ccccc3[nH]c-2c2ccccc12 | 3 | -82 | 54* | nt | 1 | -14
SMILES | RN4220 kill | PrP UTR inh | PfHsp40 rescue | BJeLR lethal | Y pestis TopoI | Sa ugtP lethal
CC#CCN1c2ccccc2[C@]23CC(C(=O)OC)N(C(=O)c4ccco4)C2=NC(C(=O)OC)=C(C(=O)OC)C13 (stereo partly drawn) | 7 | nt | nt | nt | nt | 1
CC(C)[C@@]1(NC(=O)C2CC3c4cccc5[nH]cc(c45)CC3N(C)C2)O[C@@]2(O)C3CCCN3C(=O)C(Cc3ccccc3)N2C1=O (stereo partly drawn) | 2 | nt | nt | nt | nt | -10
S=C(Nc1ccc(Cl)cc1)c1nc2ccccc2[nH]1 | 99* | -67 | 5 | -13 | -8 | 96*
O=C(Sc1cccc2cccnc12)c1ccccc1Br | nt | 29 | 119* | 97* | 6 | nt
C[C@]12CCC(=O)C(O)=C1CCC1C2CC[C@]2(C)C(=O)CCC12 (stereo partly drawn) | 8 | nt | nt | nt | nt | 1
Nc1ccc2ccccc2c1N=Nc1ccccc1 | 8 | -14 | 7 | nt | -24 | 95*
O=C(CN1CC[n+]2c(-c3cccs3)csc21)c1ccc(-c2ccccc2)cc1 | 73 | -3 | 401* | 6 | 20 | 38
COc1ccc(C(NC(=O)c2cc(OC)ccc2OC)c2ccccc2)cc1 (stereo not drawn) | -8 | 2 | 3 | -10 | 50* | 6
CCCC(=O)O[C@]1(C(=O)COC(C)=O)CCC2C3CC(F)C4=CC(=O)C=C[C@]4(C)[C@@]3(F)C(O)C[C@@]21C (stereo partly drawn) | 1 | nt | nt | nt | nt | -8
O=C(CCN1C(=O)/C(=C\c2cccc(Br)c2)SC1=S)NCCCN1CCOCC1 | 5 | -6 | -2 | 85* | 31 | 1
CCN(CC)CCCNC(=O)c1cc(-c2ccccc2)c(N2CCCCC2)s1 | 4 | nt | 1 | 51* | -7 | 88*
O=C(c1cc(Br)c(Br)s1)N1CCN(C/C=C/c2ccccc2)CC1 | -1 | -17 | 2 | -7 | 58* | 9
COc1ccc(C(=O)/C=C/c2ccc(O)cc2)c(O)c1C/C=C(\C)CCC=C(C)C | 26 | -13 | 0 | nt | -29 | 10
CCC(C)C(NC(=O)C(=Cc1ccccc1)NC(=O)c1ccc(OC)cc1)C(=O)O (stereo not drawn) | 2 | nt | nt | nt | nt | 1
O=C(NCCCSc1ccccc1)c1cc(Cl)ccc1O | 93* | -15 | ? | -2 | 10 | 89*
Cc1c(C(=O)NCCSCc2ccc(F)cc2)cnn1-c1ccc(Cl)cc1 | -4 | -16 | 43* | -7 | 26 | 7
O=C(COC(=O)c1ccc([N+](=O)[O-])o1)NC1CCCC1 | 8 | -26 | 3 | nt | -7 | 9
CC(C)(C)N/N=C1\CC(c2ccccc2)Oc2ccccc21 (stereo not drawn) | nt | -66 | 2 | -3 | 13 | nt
c1ccc(-c2ccc(SCc3cccnc3)nn2)nc1 | 1 | -28 | 259* | 5 | 5 | 3
O=C(COC(=O)c1ccc([N+](=O)[O-])o1)NCc1ccc(F)cc1 | 11 | -20 | 223* | nt | 5 | 10
C=CCn1c(COc2ccccc2)nnc1SCC(=O)N/N=C/c1ccc(C)cc1 | nt | -14 | 0 | -7 | 21 | nt
